Redox H2O2 prof: compounds producing H2O2 with reducing agent – biochemical, NIH compound library profiling, artefact control for MLSCN library redox annotation, primary screen; DTT-dependent redox cycling H2O2, phenol red/HRP absorbance; 100% = 100 µM peroxide control, 0% = buffer; activation, % at 10 µM; actives 0.03% (n = 200,000); AID 878, 2007;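 active means activation of at least 50% relative to the plate's high and low controls in the primary single-dose screen; inactive means activation below 50%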;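 further: compound incubated with DTT at 0.8 mM final as the reducing agent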
L929 necroptosis: inhibitors of zVAD-triggered necroptosis, primary screen, L929 cells; AID 1377, 2008; L929 zVAD necroptosis rescue, ATP luminescence, 24 h; with zVAD 60 µM; viability rescue, % at 10 µM; actives 0.38% (n = 220,000);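 active means activation, scaled between plate controls, above about 75%, limit read from the data; inactive means activation under that limit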;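 further: 0% = zVAD with DMSO and 100% = DMSO alone without zVAD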
WT yeast gro inh: growth inhibition of WT strain, primary screen, mitochondrial fusion inhibitor project, WT and mutant strains, chemical genetic; mitochondrial fusion phenotypic screen; inhibition, % at 10 µM; actives 2.1% (n = 190,000); AID 1362, 2008; in the data active means inhibition above about 58%; tested in S. cerevisiae
TNF death inh: inhibitors of TNF-alpha triggered necroptosis, primary screen, cell-based, Jurkat FADD-/-, single concentration; Jurkat FADD-/- TNF necroptosis rescue, ATP luminescence, 24 h; 0 = TNF only, 100 = no-TNF cells; activation (protection from cell death), % at 10 µM; actives 0.068% (n = 220,000);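 active means activation, meaning protection from cell death, of at least 50% relative to plate controls; inactive means activation below 50%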;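 further: necroptosis triggered by 40 ng/mL TNF-alpha added together with compound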
PKD1 inh: inhibitors of human PKD1 kinase, biochemical, fluorescence polarization; PKD1 kinase fluorescence polarization assay; inhibition, % (test concentration not listed); AID 797, 2007; actives 0.056% (n = 200,000); Serine/threonine-protein kinase D1 (Homo sapiens), Q15139; in the data active means inhibition above about 50%
Target sequence (Q15139 whole entry, looked up): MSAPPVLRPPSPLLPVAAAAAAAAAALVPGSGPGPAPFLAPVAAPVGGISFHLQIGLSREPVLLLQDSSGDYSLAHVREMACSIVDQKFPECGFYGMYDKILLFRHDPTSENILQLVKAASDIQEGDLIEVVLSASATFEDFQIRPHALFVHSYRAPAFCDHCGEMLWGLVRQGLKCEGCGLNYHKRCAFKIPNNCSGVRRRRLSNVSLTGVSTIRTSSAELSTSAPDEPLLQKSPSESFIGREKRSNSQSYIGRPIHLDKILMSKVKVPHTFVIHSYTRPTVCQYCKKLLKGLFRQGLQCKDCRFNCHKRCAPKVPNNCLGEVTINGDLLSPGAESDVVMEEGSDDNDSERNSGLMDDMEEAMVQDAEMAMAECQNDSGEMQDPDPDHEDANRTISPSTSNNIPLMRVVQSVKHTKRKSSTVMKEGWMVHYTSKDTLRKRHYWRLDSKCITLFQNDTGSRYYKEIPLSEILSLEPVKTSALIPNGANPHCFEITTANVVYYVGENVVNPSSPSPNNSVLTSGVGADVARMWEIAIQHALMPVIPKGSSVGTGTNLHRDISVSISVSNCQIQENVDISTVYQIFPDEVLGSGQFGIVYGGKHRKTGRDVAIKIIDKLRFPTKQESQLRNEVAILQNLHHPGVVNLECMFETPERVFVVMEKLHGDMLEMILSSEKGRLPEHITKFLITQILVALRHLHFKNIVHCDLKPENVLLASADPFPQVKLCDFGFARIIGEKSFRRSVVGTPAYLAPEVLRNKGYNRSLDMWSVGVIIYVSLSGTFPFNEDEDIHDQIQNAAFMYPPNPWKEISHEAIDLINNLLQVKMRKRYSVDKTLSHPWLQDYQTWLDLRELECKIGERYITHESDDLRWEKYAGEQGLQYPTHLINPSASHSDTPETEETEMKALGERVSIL
PERK inhibitor: block of dimerizer-induced PERK translation repression, primary screen, PERK inhibitor project, CHO PERK-DD cells, SEAP luminescence, HTS | inhibition, % at 5.6 µM | Eukaryotic translation initiation factor 2-alpha kinase 3 (Homo sapiens), Q9NZJ5 | AID 1416, 2008 | actives 0.17% (n = 220,000) | CHO PERK-DD fusion, SEAP luminescence translation reporter;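 active means inhibition above the mean inhibition of all tested compounds plus 3 SD, set separately per screening campaign, cut at about 2.9% in these data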;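 further: PERK kinase domain activated by AP20187 dimerizer at 100 nM; 0% = DMSO with dimerizer and 100% = rapamycin at 8.4 µM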
Numbers without * were called inactive; . = no result given. A selection: hits, their analogues and other compounds. The true share with any hit is near 2.4%.

SMILES	Redox H2O2 prof	L929 necroptosis	WT yeast gro inh	TNF death inh	PKD1 inh	PERK inhibitor
O=C1NCCc2c1[nH]c1c(Cl)ccc(Cl)c21	2	2	89*	-4	5	1
COc1ccc(C2N(C(=O)c3ccccc3)CCN2C(=O)c2ccc(C)cc2)cc1 (stereo not drawn)	0	0	-4	0	-3	-1
O=C(N/C(=C/c1cn(-c2ccccc2)nc1-c1ccccc1)C(=O)N1CCOCC1)c1ccc(Cl)cc1Cl	0	0	-8	0	-3	1
O=C(COc1cccnc1[N+](=O)[O-])Nc1ccc(Cl)c(S(=O)(=O)N2CCOCC2)c1	.	0	.	-3	.	1
CN(C(=S)Nc1ccc(F)cc1)C1(c2ccccc2Cl)CCCCC1=O (stereo not drawn)	1	0	12	0	-1	-1
Cc1ccc(N=C(N)N=C(N)N)c(C)c1	.	1	.	3	.	2
Cc1nc(N2CCCCC2)c2c(-c3cccs3)csc2n1	0	6	69*	-1	-5	-1
Cc1ccc(O)c(-c2cc(-c3ccccc3C)[nH]n2)c1	1	1	78*	-6	-2	0
COc1cc(/C=N/N=C(/C(=O)c2ccccc2)c2ccccc2)cc(OC)c1O	0	4	72*	4	-6	0
Cc1nc(CNS(=O)(=O)c2ccc3ccccc3c2)cs1	0	1	2	1	-7	0
CN(CC(=O)Nc1ccc(Cl)c(Cl)c1)C(=O)C12CC3CC(CC(C3)C1)C2	0	22	76*	3	-12	0
CCC(C)NS(=O)(=O)c1ccc(OCC(=O)NCc2cccnc2)cc1 (stereo not drawn)	-14	0	-3	-3	5	2
N#CCCn1cc(/C=N/N=C2\NC(=O)C(CC(=O)O)S2)c(-c2ccc(F)cc2)n1 (stereo not drawn)	.	1	.	2	.	2
CCc1cccc(CC)c1NC(=O)COC(=O)c1cccc(-c2ccc(OC(C)=O)cc2)c1	1	1	-9	3	-6	0
CC1CCCC(C)N1C(=O)Nc1cccc(Cl)c1 (stereo not drawn)	2	0	-6	-2	3	2.9*
CCCCNC(=S)N/N=C/C1=CCC2CC1C2(C)C (stereo not drawn)	0	0	70*	-2	0	0
O=C(Nc1ccccc1)C1=C[C@@H](c2ccccc2)C[C@@H](OCc2ccc(CO)cc2)O1	-1	-1	-2	2	-5	0
Cc1[nH]c2ccccc2c1C(=O)COC(=O)c1c(-c2ccccc2Cl)noc1C	-1	0	87*	-3	10	-2
CCOC(=O)/C=C/C(=O)Nc1nccs1	0	60	-18	10	-5	1
COc1ccc(-c2nnc(SCc3nnc(-c4ccccc4)o3)n2-c2ccccc2)cc1	-2	0	5	-1	-12	0
O=C1Nc2ccccc2OCc2c1cccc2[N+](=O)[O-]	-1	0	-6	-1	12	2
O=C(CSCc1ccccc1)Nc1ccc(F)c(F)c1	0	1	-11	35	-4	1
CC(C)(C)NC(=S)NC(=O)C12CCC3CC(CC(C3)C1)C2	10	1	73*	0	10	1
O=c1c2c3c(sc2nc(NCCO)n1Cc1ccco1)CCCCC3	0	4	22	3	-1	0
Cc1cc(C)c(CSc2ncnc3nc[nH]c23)c(C)c1	0	2	69*	-2	-2	0
SMILES	Redox H2O2 prof	L929 necroptosis	WT yeast gro inh	TNF death inh	PKD1 inh	PERK inhibitor
OCCNCc1ccc(OCc2ccc(Cl)cc2Cl)cc1	0	34	75*	-2	0	0
Cc1ccc(S(=O)(=O)N2CN(Cc3ccco3)c3nc4ccccc4nc32)cc1	-4	0	3	-2	-8	0
O=C(Cc1ccccc1[N+](=O)[O-])NCc1ccco1	1	1	-7	0	2	0
Cc1ccc(C23CC4CC(CC(NC(=O)NCCN(C)C)(C4)C2)C3)cc1	0	-1	-3	-4	-3	-1
O=c1[nH][nH]c(-c2ccccc2)c1C=Nc1ccc(C(F)(F)F)cc1	-2	1	-1	-4	2	2
Cc1ccc(O)c(C(=O)/C=C/c2ccc3c(c2)OCCCO3)c1	0	-1	61*	-1	2	1
COCC(C)n1c(C)cc(C(=O)COC(=O)CN=C2NS(=O)(=O)c3ccccc32)c1C (stereo not drawn)	0	1	-9	0	-10	1
COc1ccccc1C(=O)Nc1nnc(-c2ccc3c(c2)CCCC3)o1	-3	1	60*	1	-11	0
CSc1ccc(Cl)c(C(=O)NCCOc2cc(C(C)C)ccc2C)c1	2	0	67*	-3	1	1
O=C(C1=C(O)/C(=C/c2ccc(O)cc2)CCC1)C(F)(F)F	0	0	67*	1	-6	0
Cc1ccccc1OCCNc1cc(N2CC(C)NC(C)C2)ccc1[N+](=O)[O-] (stereo not drawn)	-2	10	87*	-8	-6	-1
COc1ccc(OC)c(S(=O)(=O)Nc2cc(C(=O)O)ccc2N2CC3CC(C2)c2cccc(=O)n2C3)c1 (stereo not drawn)	-1	1	-4	1	0	1
CCOC(=O)c1c(CN2CCOCC2)n(-c2ccccc2)c2cc(Br)c(OC)cc12	0	0	73*	-3	-5	-1
O=C(CCCCCN1C(=O)c2ccccc2C1=O)Nc1ccc(S(=O)(=O)N2CCCCC2)cc1	0	1	68*	-10	-1	-1
Cc1cccc(-c2ncc(CN3CCCC(CO)(Cc4ccccc4C)C3)cn2)c1 (stereo not drawn)	0	1	60*	1	-3	2
CCCCC(CC)CNC(=O)C(Cc1ccccc1)NS(=O)(=O)c1ccc2c(c1)CCC(=O)N2 (stereo not drawn)	0	0	3	0	-3	0
O=C(O)c1ccc(Nc2nc(-c3cc4ccccc4oc3=O)cs2)cc1O	0	3	11	2	3	2
N#CCC(=O)N/N=C/c1cc(-c2ccccc2)n(-c2ccc(Cl)cc2)c1-c1ccccc1	-1	-1	80*	-2	0	1
O=[N+]([O-])c1ccc(/C=N/Nc2nc(N3CCCCCC3)nc(N3CCCCCC3)n2)o1	2	1	63*	-2	-14	-1
O=[N+]([O-])c1ccc(NCc2ccccc2)nc1	-1	3	18	76*	3	0
C[C@H]1COC2=C1C(=O)C(=O)c1c2ccc2c1CCCC2(C)C	0	2	74*	-3	-3	1
COC(=O)C(C(=O)Nc1ccccc1C)C1CCCCCC1 (stereo not drawn)	-2	-1	-3	-1	-7	2

High-throughput results from PubChem BioAssay.
